Screening data from PubChem BioAssay.
In the library only some 7.5% were active in any assay of this set; here they are far more common.
Rab9 prom act: activators of Rab9 promoter; 320,000 tested, 2.8% active; Huh7 Rab9 promoter-luciferase reporter, luminescence, 24 h; AID 485297; Potency, µM (highest dose often 9.22 µM), for the others: at the highest dose activation, negative = inhibition, actives largely listed as activators; also: % of control where 0% means no effect; nearly all actives have a fitted effect of over 60% in size
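Huh7 cells stably carrying a Rab9 promoter-luciferase reporter, 1500 cells per well in OP-MEM I with 10% FBS, treated with compound 24 hours at 37C. Luciferase activity read by luminescence after 10 minutes with Amplite reagent.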
SMN2 splice up: increases expression of the SMN2 splice variant; HEK293 SMN2-luciferase splicing reporter, luminescence, 30-36 h; Potency, µM (series often up to 46.1 µM), inactives show at the top dose activity change, positive = activation, hits mostly activators; 210,000 tested, 2.8% active; AID 1458; also: % of control where 0% means no effect; nearly all actives have a fitted effect of over 55% in size
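HEK293 cells carry an SMN2 minigene-luciferase reporter in which exon 7 inclusion puts luciferase in frame. Cells were seeded at 2000 cells/well, attached for 10-12 hours, then exposed to compounds for 30-36 hours at 37C before ONE-Glo luminescence.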
NPC1 prom act: NPC1 promoter activation; Huh7 NPC1 promoter luciferase reporter, 24 h; Potency, µM (titrated, usually from 9.22 µM), without a hit: at the top dose activation, actives largely listed as activators; 320,000 tested, 2.4% active; AID 485313; also: % of control where 0% means no effect; nearly all actives have a fitted effect of over 60% in size
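Cells: Huh7 expressing luciferase under the NPC1 promoter, 1500/well. Seeded 2 h, compound added, incubated 24 h at 37 °C. Luciferase reagent, 10 min ambient, then luminescence.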
ELG1 genotoxic: induces genotoxicity in HEK293T cells with luciferase-tagged ELG1; Potency, µM (series often up to 46 µM), without a hit: at the top dose activity change, positive = activation, actives largely listed as activators; HEK293T ELG1-luciferase reporter, luminescence, 16 h; 330,000 tested, 1.3% active; also: % of control where 0% means no effect; nearly all actives have a fitted effect of over 60% in size
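ELG1-luciferase HEK293T cells, 2,000/well; compound pinned in; 16 hr, 37 °C, 5% CO2; ONE-Glo, 30 min RT; luminescence on CCD imager.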
FLuc modulator: inhibits or activates purified firefly luciferase, miR-21 counter-screen. P08659. purified FLuc, Km substrates, luminescence inhibition. Potency, µM (top dose mostly 57.5 µM), for inactives: top-dose activity change, negative = inhibition, hits mostly inhibitors. 360,000 tested, 6.9% active;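 also: plate controls were vehicle for no effect and reference inhibitor for full effect; nearly all actives have a fitted effect of over 55% in size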
Target sequence (P08659 whole entry, looked up): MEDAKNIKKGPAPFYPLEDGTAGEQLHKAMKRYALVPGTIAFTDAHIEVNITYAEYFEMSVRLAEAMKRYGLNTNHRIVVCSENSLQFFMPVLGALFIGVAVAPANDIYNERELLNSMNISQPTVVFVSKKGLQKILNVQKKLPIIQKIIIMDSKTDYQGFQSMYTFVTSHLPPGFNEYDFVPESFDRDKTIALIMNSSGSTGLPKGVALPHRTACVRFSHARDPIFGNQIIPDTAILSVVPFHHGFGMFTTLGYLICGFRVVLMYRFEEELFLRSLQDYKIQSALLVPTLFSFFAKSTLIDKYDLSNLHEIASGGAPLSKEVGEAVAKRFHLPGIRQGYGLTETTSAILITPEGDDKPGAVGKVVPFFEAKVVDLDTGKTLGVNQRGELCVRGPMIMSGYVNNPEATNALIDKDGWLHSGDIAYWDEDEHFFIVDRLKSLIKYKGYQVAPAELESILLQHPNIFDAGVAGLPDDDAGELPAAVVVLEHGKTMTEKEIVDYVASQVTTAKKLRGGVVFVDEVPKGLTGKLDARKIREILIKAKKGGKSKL
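Purified P. pyralis luciferase, 10 nM final, with Km-level 10 uM D-luciferin and 10 uM ATP in 50 mM Tris acetate pH 7.5, 10 mM Mg acetate, 0.01% Tween-20, 0.05% BSA; 6-point qHTS titration about 60 µM downward; luminescence read.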
Starred values were filed as active, the others as inactive; ? = inconclusive; · = no result shown; ! = not confirmed by another sample; [ ] = remark or other dose. Calls follow the shape of the dose curve; as a rule, active = well fitted curve in the direction sought with a large enough effect; inconclusive = small, poorly fitted or top-dose-only effect, or another doubt; inactive = no such curve, though single readings can be large; an effect the other way counts as inactive or inconclusive. Potency is read from the fitted curve at half-maximal effect.

SMILES | Rab9 prom act | SMN2 splice up | NPC1 prom act | ELG1 genotoxic | FLuc modulator
CNC(=O)c1c(NC(=O)c2cccc(C)c2)sc2c1CCC2 | ? | · | ? | ? | 21.3µM*
Cn1ccc(NC(=O)c2ccc(Cl)cc2Cl)n1 | 2.51µM* | · | 3.98µM* | ? | 10.7µM*
COc1ccccc1NC(=O)CSc1nnc(-c2ccccc2C)o1 | · | · | · | · | -16.4%
COC(=O)c1sccc1OCc1cccc(OC)c1 | 2.0% | 12.9% | -4.3% | 1.5% | ?
O=C(NC1CC2CCCC(C1)N2C(=S)Nc1ccc(Cl)cc1)C1CC1 (stereo not given) | -0.1% | · | 1.2% | -5.5% | 3.1%
COC(=O)C1=C(C)NC2=C(C(=O)c3ccccc32)C1c1cccc(OC)c1 (stereo not given) | 14.0% | · | -0.9% | 3.9% | -3.0%
Cc1cc(Cn2nc(-c3ccccc3)cc2C(=O)NCC2CC2)on1 | 1.6% | · | -5.4% | 0.7% | -2.6%
O=C(O)CC1S/C(=N/N=C/C=C/c2ccccc2)NC1=O (stereo not given) | -0.1% | -5.5% | -2.0% | 3.2% | 19µM*
COc1ccccc1NC(=O)Nc1ccc2c(c1)nnn2C | 3.16µM* | ? | ? | 13µM* | 12µM*
C=CCN(c1ccccc1)S(=O)(=O)c1ccc2[nH]cc(C(=O)NCCOC)c(=O)c2c1 | -5.5% | · | -1.0% | -7.7% | 1.7%
CCc1oc2ccccc2c1C(=O)c1cc(Br)c(O)c(Br)c1 | -4.7% | -8.6% | -1.3% | -0.4% | 15.1µM*!
O=C(Nc1nnc(C2=COCCO2)o1)c1cccc(C(F)(F)F)c1 | -7.9% | · | -2.2% | -4.0% | 0.7%
O=C(c1ccc(Cl)cc1Cl)N1CCc2ccccc21 | -1.8% | · | 2.7% | -4.0% | 5.2%
Cc1ccc(-n2c(-c3ccc(Br)cc3)nc3c(cnn3-c3ccccc3)c2=O)cc1 | · | -5.7% | · | · | -5.5%
CCOC(=O)c1cc(C(=O)NCc2ccc(Cl)cc2Cl)nn1C | 2.0% | 3.6% | -3.3% | -2.4% | -11.2%
O=C(CN1CCOCC1)NCCNS(=O)(=O)c1ccccc1 | 7.2% | · | -3.1% | -0.3% | -2.7%
Cc1ccc2nc(-c3ccc(C)s3)c(Nc3ccc4c(c3)OCCO4)n2c1 | · | 12.6µM* | · | · | ?
COC(=O)c1ccccc1NC(=O)Nc1ccc(Br)cn1 | 27.1% | ? | 20.6% | 13.6% | -5.7%
Cc1cccc2c(N)c3c(nc12)CCCC3 (tested in a mixture with another compound) | -6.2% | 4.4% | -0.4% | -1.7% | -15.9%
CCOC(=O)c1c(C)[nH]c(C(=O)COC(=O)COc2ccccc2C=O)c1C | 9.3% | -4.1% | -0.5% | 7.5% | -12.4%
CCc1ccc(Oc2ncnc(N)c2[N+](=O)[O-])cc1 | -4.5% | -4.3% | -8.0% | -13.4% | 4.2%
Cn1c(C(=O)NCc2cccc(Cl)c2)cc2oc3ccccc3c21 | · | ? | · | · | -0.8%
CCOCCOC(=O)c1[nH]c2c(c1C)C(=O)CC(c1ccc(N(C)C)cc1)C2 (stereo not given) | -3.9% | -11.5% | -1.9% | -16.0% | -13.3%
N#Cc1c(-n2ncnc2-c2ccccc2C(F)(F)F)sc2c1CCCCC2 | · | -7.7% | · | · | 0.239µM*
CCOC(=O)N1CCN(C(=O)c2nc3ccccc3s2)CC1 | 12.9% | ? | 16.4% | ? | 19µM*
SMILES | Rab9 prom act | SMN2 splice up | NPC1 prom act | ELG1 genotoxic | FLuc modulator
CC(C)(C)c1csc(NC(=O)Cc2cccs2)n1 | 15.9% | -25.0% | 0.0% | 6.2% | 15.1µM*
Cc1ccc(-n2c(C)cc(/C=N/NC(=O)c3ccncc3)c2C)cc1C | 24.3% | -21.6% | -7.0% | -1.1% | 8.49µM*
CCOC(=O)C(=CNc1ccc(C)cc1C)C(=O)OCC | -6.9% | 1.8% | -0.5% | -1.5% | 15.1µM*
Cc1nnc(NC(=O)Nc2cccc(Cl)c2)s1 | ? | 27.8% | ? | -19.2% | ?
O/N=C/c1cc(Br)ccc1OCc1cccc(F)c1 | 2.7% | -17.2% | 2.6% | -0.6% | ?
C/C(=N\Nc1ccccn1)c1ccc2c(c1)OCO2 | 3.16µM* | · | ? | ? | 21.3µM*
COc1cc(/C=C2/C(=O)NN(c3cccc(C)c3)C2=O)cc([N+](=O)[O-])c1O | -3.6% | 6.4% | -1.1% | 0.8% | 21.3µM*
COc1cccc(-c2nnc(SCc3cccnc3)o2)c1 | 3.98µM* | 12.0% | ? | 13.2% | 23.9µM*
Cc1nc2cc(-c3ccc(Cl)cc3)nn2c(C)c1CCC(=O)NC(C)c1ccc2c(c1)OCCO2 (stereo not given) | -2.9% | -72.8% | 5.3% | -8.5% | 15.1µM*
CC(=O)c1c(C)[nH]c(C(=O)CSc2ccc(F)cc2)c1C | 17.4% | · | ? | 5.6% | 13.5µM*
COc1ccc2oc(=O)c(-c3cn4ccc(C)cc4n3)cc2c1 | 3.16µM* | -9.9% | ? | 20.6µM* | ?
O=C(Nc1cccnc1)c1cc(-c2ccc(F)cc2)on1 | -4.3% | 2.0% | -2.6% | 9.7% | 2.39µM*
COc1ccc(CNC(=O)CCc2c(C)nn(-c3ccc(N4CCOCC4)nn3)c2C)cc1 | · | · | · | · | -5.2%
O=C(N/C(=N\O)c1ccccc1)Nc1ccc(Cl)cc1 | -5.1% | · | 1.1% | ? | 16.9µM*
Cc1ccc(/C=N/NC(=O)c2cccs2)cc1[N+](=O)[O-] | ? | ? | ? | 9.1% | 7.57µM*
O=C(NC1CCCCC1)c1cc(-c2ccco2)on1 | 1.58µM* | · | 2.51µM* | ? | 6.01µM*
CN(C)/C=N/c1ncc(C(=O)c2ccc3ccccc3c2)s1 | ? | -28.5% | 23.3% | 3.0% | 23.9µM*
CCOc1cccc(-c2nc3cc(C)ccc3o2)c1 | ? | 12.6µM* | 13.5% | ? | 0.953µM*
CC(C)(C)CC(=O)Nc1ccc(Nc2ccccc2)cc1 | 3.16µM* | -5.7% | 28.4% | 10.9% | 12µM*
CCOC(=O)c1cc(-c2ccc(C)cc2)nc2nc(SC)[nH]c(=O)c12 | -1.5% | 6.1% | -2.2% | -1.0% | 4.78µM*
OC1=C(O)c2nc3cc(F)ccc3nc21 | -1.4% | · | -1.3% | -0.6% | -2.0%
CN(c1ccccc1)S(=O)(=O)c1ccc(NC(=O)c2ccc(-c3ccccc3)cc2)cc1 | -8.3% | · | -6.0% | -3.8% | -5.1%
CCS(=O)(=O)c1ccc(O)c(NC(=O)COc2ccc(Br)cc2)c1 | -4.1% | 0.6% | 0.5% | -1.4% | 23.9µM*
CCC(=O)NCCc1nc2cc(NC(=O)c3ccc(F)cc3)ccc2n1C | 2.82µM* | · | 1.26µM* | 7.3µM* | 16.9µM*
C(=N\N1CCOCC1)/c1nc(-c2ccccc2)n2ccccc12 | 9.2% | 3.9% | 1.5% | 2.7% | -3.8%
SMILES | Rab9 prom act | SMN2 splice up | NPC1 prom act | ELG1 genotoxic | FLuc modulator
O=C(/C=C/c1ccc(Cl)cc1Cl)OCC(=O)N1CCCC1 | 11.8% | · | -4.5% | 3.9% | 15.1µM*
Cc1cc(C)c2c(-n3cccc3)c(C(=O)O)sc2n1 | 0.631µM* | ? | 1µM* | ? | 2.69µM*
O=C1c2ccccc2C(=O)N1OCc1ccccc1[N+](=O)[O-] | -3.1% | 1.1% | -0.9% | -0.9% | 16.9µM*
Cc1ccc2cccc(OCCOCCOc3ccccc3Br)c2n1 | -1.5% | -4.6% | -0.6% | -7.8% | -6.9%
COc1ccc(NS(=O)(=O)c2ccc3c(c2)CCN3C(=O)CCC(=O)O)cc1OC | 6.7% | · | -11.9% | 11.1% | -11.7%
COc1ccc([C@@]2(C(C)C)ON(c3ccccc3C(F)(F)F)C2=O)cc1 | -1.6% | · | -11.5% | -3.1% | 4.6%
